# Assay results published in the supplement of paper PMC6522484.
# ± gives the standard deviation of the averaged measurements.
# System: HCT116
# Assay: TCF/Wnt firefly luciferase reporter signal relative to plate median (fraction of plate median); higher = higher Wnt reporter signal
# Details: 10 µM; treatment time 24 h; reporter: TCF4/Wnt
# Method in brief: (§1)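 Colorectal cancer cell lines stably transduced with lentiviral TCF/Wnt firefly luciferase reporters (7TFP or TCF4/Wnt) were seeded in 384-well plates. 24 h later they received kinase inhibitor library compounds at a final 10 µM for 24 h. Parallel plates were read for firefly luciferase or CellTiterGlo luminescence on a Tecan F500 reader. Each well's signal was normalised to the plate median (webcellHTS2, additive, no log transformation), and the mean of two independent replicates is reported.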
row,Structure (SMILES),TCF/Wnt firefly luciferase reporter signal
1,O=C(O)c1ccc(Nc2ncc3c(n2)-c2ccc(Cl)cc2C(c2c(F)cccc2F)=NC3)cc1,1.375 ± 0.0071
2,O=C(c1ccc(/C=C/c2n[nH]c3ccccc23)cc1)N1CCNCC1,1.45 ± 0.45
3,Cc1[nH]c(/C=C2\C(=O)Nc3ccc(S(=O)(=O)N(C)c4cccc(Cl)c4)cc32)c(C)c1C(=O)N1CCN(C)CC1,0.756 ± 0.098
4,Nc1cc(C(F)(F)F)c(-c2cc(N3CCOCC3)nc(N3CCOCC3)n2)cn1,0.502 ± 0.057
5,COC(=O)Nc1ccc(-c2nc(N3CCOCC3)c3cnn(C4CCN(Cc5cccnc5)CC4)c3n2)cc1,0.595 ± 0.068
6,Fc1cc(-c2cccc3ncc(-c4cnn(C5CCNCC5)c4)nc23)cc(F)c1CN1CCOCC1,0.967 ± 0.076
7,COCC(=O)NC/C=C/c1ccc2ncnc(Nc3ccc(Oc4ccc(C)nc4)c(C)c3)c2c1,0.786 ± 0.27
8,COc1cc2ncnc(Nc3cccc(Br)c3)c2cc1OC,0.911 ± 0.11
9,Nc1ccc(-c2ccc3ncc4ccc(=O)n(-c5cccc(C(F)(F)F)c5)c4c3c2)cn1 [Torin 2],0.641 ± 0.073
10,Oc1cccc(-c2nc(N3CCOCC3)c3oc4ncccc4c3n2)c1,0.869 ± 0.012
11,Cc1cccc(-c2[nH]c(C(C)(C)C)nc2-c2ccc3nccnc3c2)n1,1.03 ± 0.14
12,Cc1ncc(-c2ccnc(Nc3ccc(S(C)(=O)=O)cc3)n2)n1C(C)C,0.156 ± 0.042
13,CN1CCN(c2nc(C3=C(c4c[nH]c5ccccc45)C(=O)NC3=O)c3ccccc3n2)CC1 [Sotrastaurin (AEB071)],1.33 ± 0.83
14,C[C@@H](N)[C@H]1CC[C@H](C(=O)Nc2ccncc2)CC1,1.53 ± 0.064
15,CC(C)(C)c1cc(/C=C(\C#N)C(N)=S)cc(C(C)(C)C)c1O [Tyrphostin AG 879 (AG 879)],0.791 ± 0.12
16,c1cncc(CN2CCC(n3ncc4c(N5CCOCC5)nc(-c5ccc6[nH]ccc6c5)nc43)CC2)c1,0.897 ± 0.16
17,CCS(=O)(=O)c1cccc(-c2cc(C(=O)NC3CCN(C)CC3)c(C)c3[nH]c4ncc(C)cc4c23)c1,0.565 ± 0.24
18,COC(=O)c1ccc2c(C(=Nc3ccc(N(C)C(=O)CN4CCN(C)CC4)cc3)c3ccccc3)c(O)[nH]c2c1 [BIBF1120 (Vargatef)],0.749 ± 0.54
19,C#Cc1cccc(Nc2ncnc3cc(OCCOC)c(OCCO)cc23)c1 [OSI-420 (Desmethyl Erlotinib)],0.465 ± 0.3
20,Cc1csc(-c2nnc(Nc3ccc(Oc4ncccc4-c4ccnc(N)n4)cc3)c3ccccc23)c1,1.75 ± 0.14

row,Structure (SMILES),TCF/Wnt firefly luciferase reporter signal
1,CCc1cc(Nc2nccc(-c3c(-c4ccc(OC)c(C(=O)Nc5c(F)cccc5F)c4)nc4ccccn34)n2)c(OC)cc1N1CCC(N2CCN(S(C)(=O)=O)CC2)CC1,1.25 ± 0.05
2,CN1CCN(c2ccc3nc(-c4c(N)c5c(F)cccc5[nH]c4=O)[nH]c3c2)CC1 [Dovitinib (TKI-258)],0.97 ± 0.042
3,c1ccc2c(-c3cnn4cc(-c5ccc(N6CCNCC6)cc5)cnc34)ccnc2c1,0.634 ± 0.3
4,O=C1NC(=O)/C(=C\c2ccc3nccnc3c2)S1,1.96 ± 0.18
5,COc1cc2nccc(Oc3ccc(NC(=O)NC4CC4)c(Cl)c3)c2cc1C(N)=O [E7080 (Lenvatinib)],1.31 ± 0.3
6,CC(C)(C)c1cnc(CSc2cnc(NC(=O)C3CCNCC3)s2)o1,0.228 ± 0.0071
7,CCS(=O)(=O)Nc1ccc2c(c1)/C(=C(/Nc1ccc(CN3CCCCC3)cc1)c1ccccc1)C(=O)N2 [Hesperadin],0.492 ± 0.031
8,CNC(=O)c1cc(Oc2ccc(NC(=O)Nc3ccc(Cl)c(C(F)(F)F)c3)c(F)c2)ccn1 [Regorafenib (BAY 73-4506)],0.742 ± 0.34
9,CCc1cc2c(cc1N1CCC(N3CCOCC3)CC1)C(C)(C)c1[nH]c3cc(C#N)ccc3c1C2=O,1.01 ± 0.17
10,CCC[C@H](NC(=O)/C(C#N)=C/c1cccc(Br)n1)c1ccccc1,0.0353 ± 0.0076
11,COc1cc2c(Nc3ccc(NC(=O)c4ccccc4)cc3)ncnc2cc1OCCCN1CCOCC1,1.42 ± 0.23
12,O=C(NOCC(O)CO)c1cc(Br)c(F)c(F)c1Nc1ccc(I)cc1F (stereo not given),1.95 ± 0.47
13,O=C(NC1CCNCC1)c1n[nH]cc1NC(=O)c1c(Cl)cccc1Cl,0.226 ± 0.018
14,CC[C@H](Nc1ncnc2[nH]cnc12)c1nc2cccc(F)c2c(=O)n1-c1ccccc1,0.777 ± 0.3
15,C=CC(=O)Nc1ccc2ncnc(Nc3ccc(OCc4cccc(F)c4)c(Cl)c3)c2c1,0.686 ± 0.33
16,COc1ccc(COc2cc3oc(=O)c4cc(C(C)O)ccc4c3cc2OC)cc1 (stereo not given) [Palomid 529],1.2 ± 0.37
17,O=C(Nc1c[nH]nc1-c1nc2ccc(CN3CCOCC3)cc2[nH]1)NC1CC1,0.189 ± 0.0099
18,CCCCCCCCCCCCc1ccc(S(=O)(=O)Nc2nncs2)cc1,1.21 ± 0.16
19,O=C1NC(=O)C(c2ccccc2[N+](=O)[O-])=C1Nc1ccc(O)c(Cl)c1,2.56 ± 0.96
20,CNC(=O)c1cc(Oc2ccc(NC(=O)Nc3cc(C(C)(C)C)nn3-c3ccc4ncccc4c3)c(F)c2)ccn1 [DCC-2036 (Rebastinib)],0.895 ± 0.2

# System: SW480
# Assay: as above
# Details: 10 µM; treatment time 24 h; reporter: 7TFP
# Method in brief: as §1
row,Structure (SMILES),TCF/Wnt firefly luciferase reporter signal
1,O=C(O)c1ccc(Nc2ncc3c(n2)-c2ccc(Cl)cc2C(c2c(F)cccc2F)=NC3)cc1,0.9575 ± 0.00071
2,O=C(c1ccc(/C=C/c2n[nH]c3ccccc23)cc1)N1CCNCC1,1.53 ± 0.2
3,Cc1[nH]c(/C=C2\C(=O)Nc3ccc(S(=O)(=O)N(C)c4cccc(Cl)c4)cc32)c(C)c1C(=O)N1CCN(C)CC1,0.964 ± 0.065
4,Nc1cc(C(F)(F)F)c(-c2cc(N3CCOCC3)nc(N3CCOCC3)n2)cn1,0.704 ± 0.036
5,COC(=O)Nc1ccc(-c2nc(N3CCOCC3)c3cnn(C4CCN(Cc5cccnc5)CC4)c3n2)cc1,0.765 ± 0.066
6,Fc1cc(-c2cccc3ncc(-c4cnn(C5CCNCC5)c4)nc23)cc(F)c1CN1CCOCC1,1.52
7,COCC(=O)NC/C=C/c1ccc2ncnc(Nc3ccc(Oc4ccc(C)nc4)c(C)c3)c2c1,0.927 ± 0.43
8,COc1cc2ncnc(Nc3cccc(Br)c3)c2cc1OC,0.838 ± 0.09
9,Nc1ccc(-c2ccc3ncc4ccc(=O)n(-c5cccc(C(F)(F)F)c5)c4c3c2)cn1 [Torin 2],0.817 ± 0.0099
10,Oc1cccc(-c2nc(N3CCOCC3)c3oc4ncccc4c3n2)c1,1.1 ± 0.24
11,Cc1cccc(-c2[nH]c(C(C)(C)C)nc2-c2ccc3nccnc3c2)n1,0.854 ± 0.17
12,Cc1ncc(-c2ccnc(Nc3ccc(S(C)(=O)=O)cc3)n2)n1C(C)C,0.793 ± 0.035
13,CN1CCN(c2nc(C3=C(c4c[nH]c5ccccc45)C(=O)NC3=O)c3ccccc3n2)CC1 [Sotrastaurin (AEB071)],0.983 ± 0.63
14,C[C@@H](N)[C@H]1CC[C@H](C(=O)Nc2ccncc2)CC1,1.18 ± 0.057
15,CC(C)(C)c1cc(/C=C(\C#N)C(N)=S)cc(C(C)(C)C)c1O [Tyrphostin AG 879 (AG 879)],0.878 ± 0.041
16,c1cncc(CN2CCC(n3ncc4c(N5CCOCC5)nc(-c5ccc6[nH]ccc6c5)nc43)CC2)c1,1.16 ± 0.014
17,CCS(=O)(=O)c1cccc(-c2cc(C(=O)NC3CCN(C)CC3)c(C)c3[nH]c4ncc(C)cc4c23)c1,0.834 ± 0.1
18,COC(=O)c1ccc2c(C(=Nc3ccc(N(C)C(=O)CN4CCN(C)CC4)cc3)c3ccccc3)c(O)[nH]c2c1 [BIBF1120 (Vargatef)],0.895 ± 0.53
19,C#Cc1cccc(Nc2ncnc3cc(OCCOC)c(OCCO)cc23)c1 [OSI-420 (Desmethyl Erlotinib)],0.668 ± 0.39
20,Cc1csc(-c2nnc(Nc3ccc(Oc4ncccc4-c4ccnc(N)n4)cc3)c3ccccc23)c1,0.983 ± 0.067

row,Structure (SMILES),TCF/Wnt firefly luciferase reporter signal
1,CCc1cc(Nc2nccc(-c3c(-c4ccc(OC)c(C(=O)Nc5c(F)cccc5F)c4)nc4ccccn34)n2)c(OC)cc1N1CCC(N2CCN(S(C)(=O)=O)CC2)CC1,1.24 ± 0.085
2,CN1CCN(c2ccc3nc(-c4c(N)c5c(F)cccc5[nH]c4=O)[nH]c3c2)CC1 [Dovitinib (TKI-258)],1.39 ± 0.6
3,c1ccc2c(-c3cnn4cc(-c5ccc(N6CCNCC6)cc5)cnc34)ccnc2c1,1.35 ± 0.11
4,O=C1NC(=O)/C(=C\c2ccc3nccnc3c2)S1,1.3 ± 0.33
5,COc1cc2nccc(Oc3ccc(NC(=O)NC4CC4)c(Cl)c3)c2cc1C(N)=O [E7080 (Lenvatinib)],0.927 ± 0.34
6,CC(C)(C)c1cnc(CSc2cnc(NC(=O)C3CCNCC3)s2)o1,0.84 ± 0.025
7,CCS(=O)(=O)Nc1ccc2c(c1)/C(=C(/Nc1ccc(CN3CCCCC3)cc1)c1ccccc1)C(=O)N2 [Hesperadin],0.557 ± 0.16
8,CNC(=O)c1cc(Oc2ccc(NC(=O)Nc3ccc(Cl)c(C(F)(F)F)c3)c(F)c2)ccn1 [Regorafenib (BAY 73-4506)],1.03 ± 0.31
9,CCc1cc2c(cc1N1CCC(N3CCOCC3)CC1)C(C)(C)c1[nH]c3cc(C#N)ccc3c1C2=O,0.638 ± 0.31
10,CCC[C@H](NC(=O)/C(C#N)=C/c1cccc(Br)n1)c1ccccc1,0.037 ± 0.0048
11,COc1cc2c(Nc3ccc(NC(=O)c4ccccc4)cc3)ncnc2cc1OCCCN1CCOCC1,1.43 ± 0.057
12,O=C(NOCC(O)CO)c1cc(Br)c(F)c(F)c1Nc1ccc(I)cc1F (stereo not given),2.33 ± 0.064
13,O=C(NC1CCNCC1)c1n[nH]cc1NC(=O)c1c(Cl)cccc1Cl,0.798 ± 0.074
14,CC[C@H](Nc1ncnc2[nH]cnc12)c1nc2cccc(F)c2c(=O)n1-c1ccccc1,0.751 ± 0.26
15,C=CC(=O)Nc1ccc2ncnc(Nc3ccc(OCc4cccc(F)c4)c(Cl)c3)c2c1,1.09 ± 0.11
16,COc1ccc(COc2cc3oc(=O)c4cc(C(C)O)ccc4c3cc2OC)cc1 (stereo not given) [Palomid 529],1.07 ± 0.099
17,O=C(Nc1c[nH]nc1-c1nc2ccc(CN3CCOCC3)cc2[nH]1)NC1CC1,0.84 ± 0.052
18,CCCCCCCCCCCCc1ccc(S(=O)(=O)Nc2nncs2)cc1,0.959 ± 0.12
19,O=C1NC(=O)C(c2ccccc2[N+](=O)[O-])=C1Nc1ccc(O)c(Cl)c1,1.07 ± 0.12
20,CNC(=O)c1cc(Oc2ccc(NC(=O)Nc3cc(C(C)(C)C)nn3-c3ccc4ncccc4c3)c(F)c2)ccn1 [DCC-2036 (Rebastinib)],0.746 ± 0.06
